# Experiments:
# Test in all cases: DAPPL (digital affinity profiling via proximity ligation, sequencing); 10 mM Tris-HCl pH 7.5, 50 mM NaCl, 1 mM DTT, 4% glycerol, room temperature, 30 min; GST-TFs on glutathione beads, 16-mer random dsDNA library, 0.1% formaldehyde crosslink after washing; high values mean tight binding
# [1] = biological target: T1, FEV (Homo sapiens, UniProt Q99581 1-238); details: protein: recombinant; tags: N-terminal GST; dsDNA, one strand shown
# T1 sequence: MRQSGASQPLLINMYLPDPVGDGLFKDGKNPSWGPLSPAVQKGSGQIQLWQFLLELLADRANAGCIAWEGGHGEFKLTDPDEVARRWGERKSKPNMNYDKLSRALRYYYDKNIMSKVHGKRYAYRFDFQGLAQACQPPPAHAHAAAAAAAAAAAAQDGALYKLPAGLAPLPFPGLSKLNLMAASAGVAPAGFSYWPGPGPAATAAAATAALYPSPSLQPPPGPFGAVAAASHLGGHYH
# In short: (§1)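 Sequencing on an Illumina NextSeq500 followed washing, crosslinking with 0.1% formaldehyde, proximity ligation (BsaI/T4 ligase, 1 h, 37 °C) and PCR amplification of pools that had been incubated for 30 min at room temperature with 200 nmole of a random double-stranded 16-mer DNA library in Tris/NaCl/DTT/glycerol buffer. Each pool held DNA-barcoded human transcription factors, expressed in yeast as GST fusions and captured on glutathione beads, plus a tag-only sample. Binding signal is a hexamer's read frequency for a factor divided by its frequency in the tag-only sample.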
# [2] = biological target: ETV5 (Homo sapiens, UniProt P41161 1-510); details: protein: recombinant; tags: N-terminal GST; dsDNA, one strand shown
# In short: as §1
# [3] = biological target: HSF1 (Homo sapiens, UniProt Q00613 1-529); details: protein: recombinant; tags: N-terminal GST; chain copies: 3; dsDNA, one strand shown
# In short: as §1
# [4] = biological target: T2, SPIC (Homo sapiens, UniProt Q8N5J4 1-248); details: protein: recombinant; tags: N-terminal GST; dsDNA, one strand shown
# T2 sequence: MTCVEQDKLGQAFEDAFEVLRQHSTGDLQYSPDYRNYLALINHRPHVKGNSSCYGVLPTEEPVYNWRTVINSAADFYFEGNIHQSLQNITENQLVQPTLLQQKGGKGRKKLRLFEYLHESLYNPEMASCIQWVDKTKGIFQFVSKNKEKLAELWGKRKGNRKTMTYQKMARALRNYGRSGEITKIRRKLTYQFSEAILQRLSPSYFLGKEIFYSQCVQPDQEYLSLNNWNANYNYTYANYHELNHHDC
# In short: as §1
# [5] = biological target: ELF4 (Homo sapiens, UniProt Q99607 1-663); details: protein: recombinant; tags: N-terminal GST; dsDNA, one strand shown
# In short: as §1
# [6] = biological target: T3, ELK4 (Homo sapiens, UniProt P28324-2 1-405); details: protein: recombinant; tags: N-terminal GST; dsDNA, one strand shown
# T3 sequence: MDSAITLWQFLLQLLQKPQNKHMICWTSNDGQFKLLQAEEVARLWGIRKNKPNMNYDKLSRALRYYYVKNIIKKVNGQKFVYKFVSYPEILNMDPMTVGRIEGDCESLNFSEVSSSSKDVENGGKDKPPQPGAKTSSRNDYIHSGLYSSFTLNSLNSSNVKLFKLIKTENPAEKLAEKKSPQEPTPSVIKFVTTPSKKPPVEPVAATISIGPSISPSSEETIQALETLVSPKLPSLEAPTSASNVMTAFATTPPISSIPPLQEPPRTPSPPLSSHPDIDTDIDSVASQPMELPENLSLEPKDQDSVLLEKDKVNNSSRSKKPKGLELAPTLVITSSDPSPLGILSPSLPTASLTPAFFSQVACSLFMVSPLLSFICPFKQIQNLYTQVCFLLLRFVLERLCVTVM
# In short: as §1
# [7] = biological target: T4, ETV2 (Homo sapiens, UniProt O00321 1-342); details: protein: recombinant; tags: N-terminal GST; dsDNA, one strand shown
# T4 sequence: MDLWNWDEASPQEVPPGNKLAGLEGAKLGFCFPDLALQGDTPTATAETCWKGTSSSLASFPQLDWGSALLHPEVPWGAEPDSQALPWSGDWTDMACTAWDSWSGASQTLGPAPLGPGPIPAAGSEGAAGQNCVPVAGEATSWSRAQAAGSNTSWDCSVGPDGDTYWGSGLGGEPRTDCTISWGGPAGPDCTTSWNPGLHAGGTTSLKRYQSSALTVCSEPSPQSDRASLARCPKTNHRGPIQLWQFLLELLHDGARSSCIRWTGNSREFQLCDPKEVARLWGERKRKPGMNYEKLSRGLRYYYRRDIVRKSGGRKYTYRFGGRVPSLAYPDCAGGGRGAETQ
# In short: as §1
# [8] = biological target: T5, ELF3 (Homo sapiens, UniProt P78545 1-371); details: protein: recombinant; tags: N-terminal GST; dsDNA, one strand shown
# T5 sequence: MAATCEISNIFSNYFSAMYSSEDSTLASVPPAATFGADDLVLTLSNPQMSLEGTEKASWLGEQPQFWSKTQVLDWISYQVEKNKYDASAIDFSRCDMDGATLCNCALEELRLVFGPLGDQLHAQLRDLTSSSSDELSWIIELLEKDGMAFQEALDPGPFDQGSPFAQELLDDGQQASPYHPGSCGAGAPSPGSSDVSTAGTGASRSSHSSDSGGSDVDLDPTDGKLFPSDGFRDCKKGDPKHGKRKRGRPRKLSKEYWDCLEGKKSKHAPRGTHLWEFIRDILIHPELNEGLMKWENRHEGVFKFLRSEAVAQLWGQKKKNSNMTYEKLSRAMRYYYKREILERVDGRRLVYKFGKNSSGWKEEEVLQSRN
# In short: as §1
# [9] = biological target: CRX (Homo sapiens, UniProt O43186 1-299); details: protein: recombinant; tags: N-terminal GST; dsDNA, one strand shown
# In short: as §1
# [10] = biological target: ETV1 (Homo sapiens, UniProt P50549 1-477); details: protein: recombinant; tags: N-terminal GST; dsDNA, one strand shown
# In short: as §1
# Sequence of CRX (O43186 whole entry): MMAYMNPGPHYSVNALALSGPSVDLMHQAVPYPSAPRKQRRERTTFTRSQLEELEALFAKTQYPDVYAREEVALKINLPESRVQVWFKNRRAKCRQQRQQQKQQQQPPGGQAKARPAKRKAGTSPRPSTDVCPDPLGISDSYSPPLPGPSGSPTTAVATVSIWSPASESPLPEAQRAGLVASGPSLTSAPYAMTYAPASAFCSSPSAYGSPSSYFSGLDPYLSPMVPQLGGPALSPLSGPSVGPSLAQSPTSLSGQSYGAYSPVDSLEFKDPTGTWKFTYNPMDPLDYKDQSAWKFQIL
# Sequence of ETV1 (P50549 whole entry): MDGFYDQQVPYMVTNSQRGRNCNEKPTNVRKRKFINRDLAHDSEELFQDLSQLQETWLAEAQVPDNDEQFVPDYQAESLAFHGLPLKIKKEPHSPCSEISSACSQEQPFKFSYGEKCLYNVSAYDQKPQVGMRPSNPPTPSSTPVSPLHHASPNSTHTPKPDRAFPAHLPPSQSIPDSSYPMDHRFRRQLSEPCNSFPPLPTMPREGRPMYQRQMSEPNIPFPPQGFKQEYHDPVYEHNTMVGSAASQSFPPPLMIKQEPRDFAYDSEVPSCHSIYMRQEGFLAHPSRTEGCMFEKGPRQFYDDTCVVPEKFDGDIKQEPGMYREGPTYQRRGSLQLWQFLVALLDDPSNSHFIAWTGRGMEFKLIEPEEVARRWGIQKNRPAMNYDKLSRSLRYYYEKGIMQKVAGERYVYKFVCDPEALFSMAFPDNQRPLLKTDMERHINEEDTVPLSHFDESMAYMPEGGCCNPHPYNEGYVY
# Sequence of ELF4 (Q99607 whole entry): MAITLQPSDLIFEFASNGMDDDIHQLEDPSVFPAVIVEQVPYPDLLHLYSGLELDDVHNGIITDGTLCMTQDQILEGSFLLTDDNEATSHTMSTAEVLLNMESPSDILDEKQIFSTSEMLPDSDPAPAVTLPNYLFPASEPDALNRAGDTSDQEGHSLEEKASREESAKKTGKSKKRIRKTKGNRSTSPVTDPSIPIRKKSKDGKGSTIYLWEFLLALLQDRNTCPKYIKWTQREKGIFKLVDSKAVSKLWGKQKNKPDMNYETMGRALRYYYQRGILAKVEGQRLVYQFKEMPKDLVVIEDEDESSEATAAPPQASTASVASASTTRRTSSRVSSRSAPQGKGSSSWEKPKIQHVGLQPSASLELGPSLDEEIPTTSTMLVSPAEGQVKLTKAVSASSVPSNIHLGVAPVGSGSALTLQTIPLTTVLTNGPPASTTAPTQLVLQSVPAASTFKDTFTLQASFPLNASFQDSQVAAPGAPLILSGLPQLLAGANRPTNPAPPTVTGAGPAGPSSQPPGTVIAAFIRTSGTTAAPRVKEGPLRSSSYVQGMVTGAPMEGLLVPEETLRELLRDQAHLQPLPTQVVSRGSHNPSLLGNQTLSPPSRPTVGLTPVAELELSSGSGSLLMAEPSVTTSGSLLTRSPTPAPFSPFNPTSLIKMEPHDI
# Sequence of HSF1 (Q00613 whole entry): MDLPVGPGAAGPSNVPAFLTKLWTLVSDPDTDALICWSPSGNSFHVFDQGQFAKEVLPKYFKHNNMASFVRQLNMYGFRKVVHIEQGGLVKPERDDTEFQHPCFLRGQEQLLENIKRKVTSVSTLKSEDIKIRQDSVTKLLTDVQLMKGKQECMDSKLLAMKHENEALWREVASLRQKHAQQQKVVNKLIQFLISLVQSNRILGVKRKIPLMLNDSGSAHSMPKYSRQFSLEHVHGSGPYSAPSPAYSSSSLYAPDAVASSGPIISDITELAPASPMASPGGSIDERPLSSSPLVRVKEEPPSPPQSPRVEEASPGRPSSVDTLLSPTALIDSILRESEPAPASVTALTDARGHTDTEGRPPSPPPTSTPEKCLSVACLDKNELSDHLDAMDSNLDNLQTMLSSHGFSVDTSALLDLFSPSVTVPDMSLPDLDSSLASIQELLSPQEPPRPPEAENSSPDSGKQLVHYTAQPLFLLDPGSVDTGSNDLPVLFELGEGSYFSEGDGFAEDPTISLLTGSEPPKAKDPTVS
# Sequence of ETV5 (P41161 whole entry): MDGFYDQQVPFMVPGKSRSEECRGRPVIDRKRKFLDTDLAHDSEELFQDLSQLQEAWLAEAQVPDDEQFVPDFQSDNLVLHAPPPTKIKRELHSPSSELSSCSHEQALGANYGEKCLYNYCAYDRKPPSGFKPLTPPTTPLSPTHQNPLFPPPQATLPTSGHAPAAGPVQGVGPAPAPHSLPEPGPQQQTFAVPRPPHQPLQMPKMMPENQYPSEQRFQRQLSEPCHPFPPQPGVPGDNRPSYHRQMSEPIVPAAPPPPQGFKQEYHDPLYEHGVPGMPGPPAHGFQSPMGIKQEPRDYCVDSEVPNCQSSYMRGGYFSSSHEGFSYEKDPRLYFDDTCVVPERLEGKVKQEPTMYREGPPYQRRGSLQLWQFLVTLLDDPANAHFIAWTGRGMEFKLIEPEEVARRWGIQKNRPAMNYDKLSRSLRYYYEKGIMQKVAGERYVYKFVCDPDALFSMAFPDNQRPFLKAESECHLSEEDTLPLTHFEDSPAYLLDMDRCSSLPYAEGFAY
sequence,measurement,setting,value
CTTGGT,binding signal,[1],"1.33 fold enrichment (6-mer frequency, TF over GST control)"
same,binding signal,[2],"1.46 fold enrichment (6-mer frequency, TF over GST control)"
same,binding signal,[3],"1.18 fold enrichment (6-mer frequency, TF over GST control)"
same,binding signal,[4],"1.61 fold enrichment (6-mer frequency, TF over GST control)"
same,binding signal,[5],"1.58 fold enrichment (6-mer frequency, TF over GST control)"
same,binding signal,[6],"1.53 fold enrichment (6-mer frequency, TF over GST control)"
same,binding signal,[7],"1.53 fold enrichment (6-mer frequency, TF over GST control)"
same,binding signal,[8],"1.51 fold enrichment (6-mer frequency, TF over GST control)"
same,binding signal,[9],"1.21 fold enrichment (6-mer frequency, TF over GST control)"
same,binding signal,[10],"1.53 fold enrichment (6-mer frequency, TF over GST control)"

# Source: PMC7862700, “An all-to-all approach to the identification of sequence-specific readers for epigenetic DNA modifications on cytosine”
